The full data set covers some 7,900 targets. This sample favours those with a hit. About 0.6% of all pairs of compound and target were hits. Unmarked numbers belong to inactive results.
Assays:
Assay in all cases: log2 fold change, soluble protein after heating vs DMSO (PISA); higher = thermal stabilisation; K562 cells, 10 uM, 30 min; active = over 0.2 and 3.5 SD of the protein, either way, in both replicates (recomputed)
[1] = compound: CC[C@@H]1C(=O)N(C)c2cnc(Nc3ccc(C(=O)NC4CCN(C)CC4)cc3OC)nc2N1C1CCCC1
Method in brief: (§1)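 Values are thermal stability changes relative to control samples and are taken from duplicates. They are stated as log2 fold changes. Before quantification by TMTpro 16plex LC-MS/MS with equalised channel sums, K562 cells at 2×10^6 cells/mL were treated with 10 μM compound for 30 min, heated in aliquots for 3 min across 48°C-58°C, pooled, extracted in PBS with 0.5% NP-40 at 4°C, and centrifuged at 21,000xg for 90 min to give the soluble supernatant.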

volasertib = compound: CC[C@@H]1C(=O)N(C)c2cnc(Nc3ccc(C(=O)N[C@H]4CC[C@H](N5CCN(CC6CC6)CC5)CC4)cc3OC)nc2N1C(C)C [volasertib]
Method in brief: as §1

[2] = compound: CC[C@H](C)N1C=C(C2=C(C=C(C=C21)C3=CN=C(C=C3)N4CCNCC4)C(=O)NCC5=C(C=C(NC5=O)C)C)C
Method in brief: as §1

epoxomicin = compound: CC[C@H](C)[C@@H](C(=O)N[C@@H]([C@@H](C)O)C(=O)N[C@@H](CC(C)C)C(=O)[C@]1(CO1)C)NC(=O)[C@H]([C@@H](C)CC)N(C)C(=O)C [epoxomicin]
Method in brief: as §1

[3] = compound: CCn1c(C(=O)N(C2CC2)C2CC2)cc2c3c(ncn3C)c(Nc3cc(C)n(C)n3)nc21
Method in brief: as §1

[4] = compound: CCn1cc(-c2ccnc3[nH]c(-c4cccc(CN(C)C)c4)cc23)c(-c2ccc(NC(=O)N(C)C)cc2)n1
Method in brief: as §1

[5] = compound: CN(C)CC(=O)Nc1ccc2[nH]c(=O)c3ccccc3c2c1
Method in brief: as §1

rosiglitazone = compound: CN(CCOC1=CC=C(C=C1)C[C@H]2C(=O)NC(=O)S2)C3=CC=CC=N3 (racemic) [rosiglitazone]
Method in brief: as §1

[6] = compound: CN1C2=C(C3=C1C(=O)N(N=C3)CC4=CC(=CC=C4)N)SC(=C2)S(=O)C
Method in brief: as §1

[7] = compound: CN1CCC(CNc2ccc3ncc(-c4cccc(OC(F)(F)F)c4)n3n2)CC1
Method in brief: as §1

saracatinib = compound: CN1CCN(CCOc2cc(OC3CCOCC3)c3c(Nc4c(Cl)ccc5c4OCO5)ncnc3c2)CC1 [saracatinib]
Method in brief: as §1

sotrastaurin = compound: CN1CCN(c2nc(C3=C(c4c[nH]c5ccccc45)C(=O)NC3=O)c3ccccc3n2)CC1 [sotrastaurin]
Method in brief: as §1

alvocidib = compound: CN1CC[C@H](c2c(O)cc(O)c3c(=O)cc(-c4ccccc4Cl)oc23)[C@H](O)C1 [alvocidib]
Method in brief: as §1

Tubastatin A = compound: CN1CCc2c(c3ccccc3n2Cc2ccc(C(=O)NO)cc2)C1 [Tubastatin A]
Method in brief: as §1

[8] = compound: CNC(=O)C1=CC=CC=C1NC2=NC(=NC=C2Cl)NC3=C(C=C(C=C3)N4CCOCC4)OC
Method in brief: as §1

defactinib = compound: CNC(=O)c1ccc(Nc2ncc(C(F)(F)F)c(NCc3nccnc3N(C)S(C)(=O)=O)n2)cc1 [defactinib]
Method in brief: as §1

rucaparib = compound: CNCc1ccc(-c2[nH]c3cc(F)cc4c3c2CCNC4=O)cc1 [rucaparib]
Method in brief: as §1

[9] = compound: CNc1nc(-c2ccc3c(N)n[nH]c3c2)cc(N2C[C@@H](C(=O)NC3CCCCC3)CC[C@H]2C)n1
Method in brief: as §1

encorafenib = compound: COC(=O)N[C@@H](C)CNc1nccc(-c2cn(C(C)C)nc2-c2cc(Cl)cc(NS(C)(=O)=O)c2F)n1 [encorafenib]
Method in brief: as §1

[10] = compound: COC(=O)[C@H](CCSC)NC(=O)C1=C(C=C(C=C1)NC[C@H](CS)N)C2=CC=CC=C2
Method in brief: as §1

Sequence of UniProt Q8WUM4 (Q8WUM4 whole entry, looked up): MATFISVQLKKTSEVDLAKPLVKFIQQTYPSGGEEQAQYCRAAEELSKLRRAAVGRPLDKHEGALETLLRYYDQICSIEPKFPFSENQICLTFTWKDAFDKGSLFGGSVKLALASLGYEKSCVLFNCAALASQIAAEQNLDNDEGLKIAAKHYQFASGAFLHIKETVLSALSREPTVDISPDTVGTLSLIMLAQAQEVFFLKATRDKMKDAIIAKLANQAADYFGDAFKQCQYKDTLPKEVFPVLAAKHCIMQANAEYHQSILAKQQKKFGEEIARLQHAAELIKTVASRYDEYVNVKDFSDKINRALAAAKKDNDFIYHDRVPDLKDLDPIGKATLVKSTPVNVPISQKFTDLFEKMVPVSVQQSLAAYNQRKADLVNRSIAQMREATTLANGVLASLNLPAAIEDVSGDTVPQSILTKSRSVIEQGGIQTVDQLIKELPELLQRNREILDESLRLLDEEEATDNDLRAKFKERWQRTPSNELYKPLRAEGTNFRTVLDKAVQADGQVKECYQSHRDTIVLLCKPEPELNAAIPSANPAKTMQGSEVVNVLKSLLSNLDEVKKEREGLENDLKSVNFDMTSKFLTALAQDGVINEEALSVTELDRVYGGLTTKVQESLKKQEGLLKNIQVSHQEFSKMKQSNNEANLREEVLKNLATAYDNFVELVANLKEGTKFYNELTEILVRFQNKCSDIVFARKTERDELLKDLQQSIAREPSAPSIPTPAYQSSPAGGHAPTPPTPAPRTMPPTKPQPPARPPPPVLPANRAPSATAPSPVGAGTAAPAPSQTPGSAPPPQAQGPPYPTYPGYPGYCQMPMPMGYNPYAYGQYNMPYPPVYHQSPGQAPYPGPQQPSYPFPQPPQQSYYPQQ
Sequence of UniProt O95997 (O95997 whole entry, looked up): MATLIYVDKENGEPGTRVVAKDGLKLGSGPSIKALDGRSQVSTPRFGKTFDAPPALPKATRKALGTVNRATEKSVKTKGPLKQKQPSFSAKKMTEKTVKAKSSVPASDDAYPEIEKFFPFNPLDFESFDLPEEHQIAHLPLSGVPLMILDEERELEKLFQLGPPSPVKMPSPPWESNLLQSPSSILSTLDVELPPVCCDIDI
Sequence of UniProt Q9Y478 (Q9Y478 whole entry, looked up): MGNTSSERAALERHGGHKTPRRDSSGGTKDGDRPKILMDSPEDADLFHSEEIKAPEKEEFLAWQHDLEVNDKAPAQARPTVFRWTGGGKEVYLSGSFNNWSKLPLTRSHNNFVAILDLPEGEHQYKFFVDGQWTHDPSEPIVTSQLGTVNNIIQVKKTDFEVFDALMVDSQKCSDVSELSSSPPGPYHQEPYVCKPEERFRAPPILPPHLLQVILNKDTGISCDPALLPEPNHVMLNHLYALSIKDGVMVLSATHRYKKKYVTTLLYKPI
Sequence of UniProt Q53EL6 (Q53EL6 whole entry, looked up): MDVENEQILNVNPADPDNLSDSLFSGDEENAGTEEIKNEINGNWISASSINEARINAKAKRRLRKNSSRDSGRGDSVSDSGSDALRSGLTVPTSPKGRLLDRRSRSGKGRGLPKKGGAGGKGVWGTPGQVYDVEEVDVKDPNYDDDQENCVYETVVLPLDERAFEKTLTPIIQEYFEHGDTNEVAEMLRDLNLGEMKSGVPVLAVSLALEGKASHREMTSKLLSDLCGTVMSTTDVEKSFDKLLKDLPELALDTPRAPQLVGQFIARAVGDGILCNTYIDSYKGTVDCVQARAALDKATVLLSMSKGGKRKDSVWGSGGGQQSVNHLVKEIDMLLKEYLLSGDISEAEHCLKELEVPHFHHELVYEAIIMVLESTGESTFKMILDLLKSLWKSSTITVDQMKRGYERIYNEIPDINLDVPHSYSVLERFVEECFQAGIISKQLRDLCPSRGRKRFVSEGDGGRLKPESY
Sequence of UniProt O00232 (O00232 whole entry, looked up): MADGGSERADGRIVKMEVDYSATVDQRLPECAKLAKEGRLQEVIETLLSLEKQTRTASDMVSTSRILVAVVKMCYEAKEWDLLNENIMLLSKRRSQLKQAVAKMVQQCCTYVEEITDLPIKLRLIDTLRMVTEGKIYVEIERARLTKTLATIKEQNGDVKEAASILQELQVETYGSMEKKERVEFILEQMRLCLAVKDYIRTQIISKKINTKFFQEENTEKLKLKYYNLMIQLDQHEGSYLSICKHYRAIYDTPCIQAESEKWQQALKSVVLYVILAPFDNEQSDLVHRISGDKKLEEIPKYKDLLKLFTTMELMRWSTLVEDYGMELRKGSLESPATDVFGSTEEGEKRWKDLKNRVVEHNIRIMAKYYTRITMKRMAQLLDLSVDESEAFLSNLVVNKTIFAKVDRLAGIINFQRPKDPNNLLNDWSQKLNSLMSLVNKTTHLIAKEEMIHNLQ
Sequence of UniProt Q96AD5 (Q96AD5 whole entry, looked up): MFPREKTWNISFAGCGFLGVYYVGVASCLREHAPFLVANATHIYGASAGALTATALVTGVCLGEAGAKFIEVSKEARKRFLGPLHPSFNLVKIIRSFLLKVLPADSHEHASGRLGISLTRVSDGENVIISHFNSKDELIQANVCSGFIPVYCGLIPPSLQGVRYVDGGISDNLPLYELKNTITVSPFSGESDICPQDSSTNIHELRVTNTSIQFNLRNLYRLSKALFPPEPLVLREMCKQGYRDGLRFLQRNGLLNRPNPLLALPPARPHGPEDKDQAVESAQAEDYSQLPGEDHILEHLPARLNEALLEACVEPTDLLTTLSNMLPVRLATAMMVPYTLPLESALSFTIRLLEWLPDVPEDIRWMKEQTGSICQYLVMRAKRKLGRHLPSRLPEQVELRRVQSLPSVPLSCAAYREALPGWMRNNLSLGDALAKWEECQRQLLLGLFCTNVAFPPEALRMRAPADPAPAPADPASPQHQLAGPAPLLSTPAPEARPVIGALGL
Sequence of UniProt Q05655 (Q05655 whole entry, looked up): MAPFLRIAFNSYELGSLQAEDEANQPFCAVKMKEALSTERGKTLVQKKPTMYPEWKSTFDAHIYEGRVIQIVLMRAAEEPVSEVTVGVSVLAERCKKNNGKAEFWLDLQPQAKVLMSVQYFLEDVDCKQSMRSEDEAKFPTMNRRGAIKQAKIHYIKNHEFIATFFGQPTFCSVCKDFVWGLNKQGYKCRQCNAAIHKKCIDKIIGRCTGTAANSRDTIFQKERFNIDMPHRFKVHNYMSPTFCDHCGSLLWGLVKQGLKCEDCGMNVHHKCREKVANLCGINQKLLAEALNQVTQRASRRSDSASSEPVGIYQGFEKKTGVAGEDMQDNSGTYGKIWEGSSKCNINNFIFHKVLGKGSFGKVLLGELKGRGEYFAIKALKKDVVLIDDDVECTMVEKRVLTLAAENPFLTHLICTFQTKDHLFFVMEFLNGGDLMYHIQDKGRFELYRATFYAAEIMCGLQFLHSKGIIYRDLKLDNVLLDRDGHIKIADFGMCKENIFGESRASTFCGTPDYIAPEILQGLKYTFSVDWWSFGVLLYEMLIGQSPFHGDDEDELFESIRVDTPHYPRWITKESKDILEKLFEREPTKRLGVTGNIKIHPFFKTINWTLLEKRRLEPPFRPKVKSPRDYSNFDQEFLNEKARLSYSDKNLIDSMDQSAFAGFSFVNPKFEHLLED
Sequence of UniProt P05771 (P05771 whole entry, looked up): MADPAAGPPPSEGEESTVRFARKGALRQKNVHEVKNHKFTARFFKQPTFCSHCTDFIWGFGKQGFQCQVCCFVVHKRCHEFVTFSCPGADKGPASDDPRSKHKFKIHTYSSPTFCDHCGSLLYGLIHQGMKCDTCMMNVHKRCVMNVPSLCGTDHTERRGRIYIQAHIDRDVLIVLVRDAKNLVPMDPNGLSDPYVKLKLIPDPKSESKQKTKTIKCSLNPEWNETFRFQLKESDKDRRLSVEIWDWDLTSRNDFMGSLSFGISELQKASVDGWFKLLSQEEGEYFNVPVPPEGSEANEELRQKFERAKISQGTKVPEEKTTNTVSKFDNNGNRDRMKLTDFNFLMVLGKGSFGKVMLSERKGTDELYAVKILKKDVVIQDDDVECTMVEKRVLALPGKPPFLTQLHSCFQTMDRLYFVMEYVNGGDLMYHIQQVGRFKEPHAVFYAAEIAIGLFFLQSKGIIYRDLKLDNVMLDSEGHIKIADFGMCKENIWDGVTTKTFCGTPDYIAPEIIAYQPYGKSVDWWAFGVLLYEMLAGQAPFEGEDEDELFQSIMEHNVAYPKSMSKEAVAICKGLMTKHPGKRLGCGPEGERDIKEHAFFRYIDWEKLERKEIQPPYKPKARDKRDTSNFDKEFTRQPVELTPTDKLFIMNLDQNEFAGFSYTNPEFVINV
Sequence of UniProt P54619 (P54619 whole entry, looked up): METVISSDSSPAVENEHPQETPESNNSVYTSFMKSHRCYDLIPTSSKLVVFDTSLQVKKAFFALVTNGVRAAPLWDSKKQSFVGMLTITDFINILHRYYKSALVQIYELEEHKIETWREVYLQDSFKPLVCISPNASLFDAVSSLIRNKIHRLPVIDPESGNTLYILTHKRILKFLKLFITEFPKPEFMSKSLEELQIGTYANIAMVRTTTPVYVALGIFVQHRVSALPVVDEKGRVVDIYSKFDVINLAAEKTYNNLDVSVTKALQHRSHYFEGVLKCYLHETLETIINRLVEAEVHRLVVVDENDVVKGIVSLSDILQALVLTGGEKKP
Sequence of UniProt Q9H300 (Q9H300 whole entry, looked up): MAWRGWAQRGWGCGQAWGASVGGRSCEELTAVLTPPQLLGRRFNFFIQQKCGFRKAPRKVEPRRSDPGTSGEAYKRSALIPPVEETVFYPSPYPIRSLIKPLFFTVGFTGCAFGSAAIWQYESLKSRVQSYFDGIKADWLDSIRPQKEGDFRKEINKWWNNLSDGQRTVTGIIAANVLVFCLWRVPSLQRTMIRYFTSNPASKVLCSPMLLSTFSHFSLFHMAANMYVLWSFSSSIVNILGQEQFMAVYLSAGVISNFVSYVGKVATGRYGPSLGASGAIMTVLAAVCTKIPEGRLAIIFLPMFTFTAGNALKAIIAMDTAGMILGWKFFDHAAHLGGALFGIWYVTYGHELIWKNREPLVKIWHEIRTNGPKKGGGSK

| Target | log2 fold change [1] | log2 fold change (volasertib) | log2 fold change [2] | log2 fold change (epoxomicin) | log2 fold change [3] | log2 fold change [4] | log2 fold change [5] | log2 fold change (rosiglitazone) | log2 fold change [6] | log2 fold change [7] | log2 fold change (saracatinib) | log2 fold change (sotrastaurin) | log2 fold change (alvocidib) | log2 fold change (Tubastatin A) | log2 fold change [8] | log2 fold change (defactinib) | log2 fold change (rucaparib) | log2 fold change [9] | log2 fold change (encorafenib) | log2 fold change [10] |
| --- | --- | --- | --- | --- | --- | --- | --- | --- | --- | --- | --- | --- | --- | --- | --- | --- | --- | --- | --- | --- |
| PARL (UniProt Q9H300) | -0.059 | -0.008 | -0.009 | -0.076 | 0.031 | -0.062 | -0.035 | 0.035 | -0.004 | -0.134 | 0.056 | 0.019 | 0.026 | -0.053 | 0.025 | -0.011 | -0.005 | -0.052 | 0.029 | 0.015 |
| PTTG1 (UniProt O95997) | 0.105 | 0.124 | 0.008 | 0.293 (active) | 0.008 | 0.057 | -0.02 | 0.008 | 0.008 | -0.092 | -0.061 | -0.004 | 0.004 | 0.141 | -0.145 | -0.029 | -0.145 | -0.088 | -0.001 | 0.031 |
| POLR2B (UniProt P30876) | 0.064 | -0.128 | -0.018 | -0.008 | -0.046 | 0.023 | -0.015 | 0.037 | 0.03 | 0.031 | -0.071 | -0.032 | 0.254 (active) | -0.01 | -0.016 | 0.173 | 0.174 | -0.012 | 0.056 | -0.044 |
| PRKAB1 (UniProt Q9Y478) | -0.079 | -0.418 (active) | 0.045 | 0.055 | -0.05 | -0.018 | 0.022 | -0.002 | -0.026 | -0.155 | 0.077 | 0 | -0.041 | 0.087 | -0.117 | -0.037 | 0.011 | -0.02 | 0.028 | -0.021 |
| PRKCD (UniProt Q05655) | 0.036 | -0.073 | 0.031 | -0.003 | 0.005 | -0.067 | -0.009 | 0.062 | -0.05 | -0.159 | -0.026 | -0.256 (active) | -0.1 | -0.007 | 0.002 | -0.002 | -0.031 | -0.033 | -0.029 | -0.024 |
| PDCD6IP (UniProt Q8WUM4) | -0.219 | -0.694 (active) | 0.166 | 0.082 | -0.097 | -0.06 | 0.116 | 0.097 | 0.043 | -0.256 | -0.11 | -0.227 | -0.132 | 0.048 | 0.034 | -0.141 | 0.119 | 0.055 | 0.138 | -0.048 |
| PDCD4 (UniProt Q53EL6) | -0.26 | -0.585 (active) | -0.013 | 0.055 | -0.045 | -0.053 | 0.065 | 0.056 | -0.107 | 0.011 | -0.008 | 0.138 | -0.113 | 0 | 0.177 | -0.243 | -0.113 | 0.114 | 0.073 | -0.097 |
| PSMD12 (UniProt O00232) | 0.03 | 0.158 | 0.02 | -0.278 | -0.008 | 0.017 | -0.007 | -0.038 | 0.01 | 0.062 | -0.024 | -0.029 | 0.026 | 0.04 | 0.033 | 0.048 | 0.014 | 0.054 | 0.031 | -0.032 |
| PNPLA2 (UniProt Q96AD5) | 0.11 | 0.126 | 0.015 | -0.041 | 0.013 | 0.156 | -0.044 | -0.155 | -0.025 | -0.068 | 0.015 | -0.028 | -0.058 | -0.034 | -0.039 | 0 | -0.06 | 0.154 | -0.012 | -0.056 |
| PRKAG1 isoform 3 (UniProt P54619) | -0.018 | -0.207 | 0.048 | -0.024 | 0.002 | -0.033 | -0.015 | 0.033 | -0.009 | -0.299 (active) | -0.016 | 0.04 | -0.062 | 0.01 | -0.184 | -0.081 | -0.005 | -0.026 | 0.026 | -0.014 |
| PDCD6 (UniProt O75340) | -0.157 | -0.283 (active) | -0.006 | 0.031 | -0.005 | -0.01 | 0.007 | 0.025 | -0.041 | -0.057 | 0.038 | -0.014 | -0.003 | 0.001 | 0.026 | -0.017 | -0.048 | -0.153 | 0.002 | 0.004 |
| PEX16 isoform 2 (UniProt Q9Y5Y5) | -0.065 | -0.138 | -0.013 | -0.024 | -0.041 | 0.033 | 0.013 | 0.062 | -0.127 | -0.124 | 0.038 | -0.02 | -0.141 | 0.021 | -0.053 | -0.106 | 0.042 | -0.04 | 0.001 | 0.05 |
| PSMD1 (UniProt Q99460) | 0.042 | 0.146 | -0.001 | -0.278 | 0.015 | 0.028 | -0.005 | -0.026 | 0.043 | 0.059 | -0.033 | -0.064 | 0.051 | 0.016 | 0 | 0.087 | -0.003 | 0.048 | 0.062 | 0.018 |
| PRKCB isoform 2 (UniProt P05771) | -0.068 | -0.213 (active) | 0.04 | 0.03 | -0.005 | -0.06 | 0.006 | 0.007 | -0.054 | -0.135 | -0.006 | -0.343 (active) | -0.014 | -0.004 | 0.012 | -0.03 | 0.001 | -0.03 | 0.031 | -0.001 |
| PDPK1 (UniProt O15530) | -0.136 | -0.232 | 0.034 | 0.055 | -0.035 | -0.05 | 0.034 | 0.064 | -0.008 | -0.275 | -0.008 | 0.034 | -0.075 | 0.023 | -0.064 | -0.025 | -0.056 | 0.385 (active) | 0.041 | 0 |
